# The list is not random: actives were taken first. Their share in the collection is about 3%.
# TSG101-PTAP inh: blocks PTAP/TSG101 interaction to inhibit HIV-1 budding; Fluorescence polarization, FITC-PTAP peptide / Tsg101 binding; Potency, µM (series often up to 115 µM), for inactives: top-dose activity change, negative = inhibition, actives largely listed as inhibitors; 340,000 tested, under 10 active; AID 493005; active means well fitted inhibition curve with a large enough effect in the main read-out, with a control signal flat, not every such curve was filed as active; inconclusive means small, poorly fitted or top-dose-only effect, or effect the other way, or a change in a side signal; inactive means no such curve, though single readings can be large or run the other way; further: % of control where 0% means no effect
#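 FP read-out: FITC-PTAP peptide, 50 nM final, binding Tsg101 binding domain, 10 uM final; 20 min, r.t.; 10 mM HEPES pH 7.5, 0.15 M NaCl, 0.01% Tween 20, 3 mM EDTA, 0.1 mM TCEP.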
# USP1 inh: USP1/UAF1 (human) deubiquitinase inhibition | Potency, µM (titrated, usually from 57.1 µM), without a hit: at the highest dose activity change, negative = inhibition, most hits filed as inhibitors | O94782 | AID 743255 | hit rate 0.23% among 390,000 | recombinant USP1/UAF1, Ub-Rhodamine cleavage fluorescence; further: on the % scale 0 is the no-effect control and ±100 the full control effect; nearly all actives have a fitted effect of over 60% in size
#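 In this screen, compounds sit with the deubiquitinase complex (1nM) for 15 min at room temperature before Ub-Rho is added at 150nM final. Fluorescence rise is then followed for 6 reads every 60 seconds.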
# PLK1 PBD inh: inhibitors of human PLK1 polo-box domain binding | P53350 | Plk1 PBD binding of FITC phosphopeptide, fluorescence polarization | Potency, µM, for the others: max response, negative = inhibition, hits mostly inhibitors | hit rate 2.8% among 360,000 | AID 720504; further: series mostly up to about 57 µM; on the % scale 0 is the no-effect control and ±100 the full control effect; nearly all actives have a fitted effect of over 65% in size
# VDR inhibitor: vitamin D3 receptor (human) inhibition | VDR-SRC2-3 peptide fluorescence polarization, 2 h | P11473 | Potency, µM, for the others: max response, negative = inhibition, hits mostly inhibitors | AID 504847 | hit rate 0.93% among 400,000; further: on the % scale 0 is the no-effect control and ±100 the full control effect
#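 Measured by FP: displacement of SRC2-3 coactivator peptide from VDR by library compounds, following a two-hour ambient incubation.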
# KAT2A inh: GCN5L2 (KAT2A) acetyltransferase inhibition | Q92830 | GCN5L2 HAT assay, ThioGlo1 CoA-SH fluorescence | Potency, µM (top dose mostly 58.9 µM), without a hit: at the top dose activity change, negative = inhibition, hits mostly inhibitors | hit rate 0.21% among 390,000 | AID 504327; further: on the % scale 0 is the no-effect control and ±100 the full control effect
# Target sequence (Q92830 whole entry, looked up): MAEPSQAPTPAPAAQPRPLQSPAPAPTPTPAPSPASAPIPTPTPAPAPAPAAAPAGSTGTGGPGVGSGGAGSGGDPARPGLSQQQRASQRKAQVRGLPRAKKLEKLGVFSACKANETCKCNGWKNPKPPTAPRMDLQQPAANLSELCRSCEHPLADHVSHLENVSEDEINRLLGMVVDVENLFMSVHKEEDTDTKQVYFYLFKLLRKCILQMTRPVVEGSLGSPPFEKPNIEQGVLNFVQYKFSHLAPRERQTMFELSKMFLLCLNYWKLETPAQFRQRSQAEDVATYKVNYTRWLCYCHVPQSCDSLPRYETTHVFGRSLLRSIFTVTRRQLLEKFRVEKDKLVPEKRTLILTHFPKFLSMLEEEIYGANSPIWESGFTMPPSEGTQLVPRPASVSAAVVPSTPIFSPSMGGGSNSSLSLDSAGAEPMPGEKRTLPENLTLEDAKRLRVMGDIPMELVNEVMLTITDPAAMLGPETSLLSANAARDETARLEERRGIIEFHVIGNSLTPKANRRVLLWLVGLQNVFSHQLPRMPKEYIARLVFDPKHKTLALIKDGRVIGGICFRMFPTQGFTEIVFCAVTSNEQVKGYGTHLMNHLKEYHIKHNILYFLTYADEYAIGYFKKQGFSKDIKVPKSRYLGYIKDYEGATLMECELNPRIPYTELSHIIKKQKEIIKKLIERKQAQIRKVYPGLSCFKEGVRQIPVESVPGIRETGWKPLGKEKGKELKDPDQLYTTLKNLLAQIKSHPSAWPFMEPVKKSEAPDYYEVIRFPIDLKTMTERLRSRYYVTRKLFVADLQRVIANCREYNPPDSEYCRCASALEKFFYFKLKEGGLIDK
#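 Preincubate 20nM GCN5L2 with compound 15 min, RT → add 50uM ThioGlo1 + 75uM H3(1-25) + 70uM acetyl-CoA → read fluorescence 0 and 20 min. Primary qHTS; fluorescent artifacts likely.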
# The depositor's hits bear a star; ? = inconclusive; / = no result shown. Unless noted, the call rests on the fitted dose curve; in most records, active means well fitted curve in the direction sought with a large enough effect; inconclusive means small, poorly fitted or top-dose-only effect, or another doubt; inactive means no such curve, though single readings can be large; an effect the other way counts as inactive or inconclusive. Potency means the concentration at half of the fitted maximal effect.
SMILES,TSG101-PTAP inh,USP1 inh,PLK1 PBD inh,VDR inhibitor,KAT2A inh
O=C1OC(Nc2nc3ccccc3s2)c2ccccc21 (stereo unspecified),-1.3%,-17.3%,?,4.4%,-3.6%
CCOc1ccc(NC(=S)Nc2cccnc2)cc1,-1.6%,-9.2%,29.9µM*,-18.9%,-2.9%
Clc1ccccc1-c1nnc(-c2ccccc2CNc2ccc(Br)cc2)o1,/,?,/,1.3%,-4.5%
CC(=O)Nc1ccc(S(=O)(=O)Nc2nnc(C3CCCCC3)s2)cc1,-7.9%,-21.0%,23.8µM*,-15.0%,2.0%
COc1cc(/C=C2\SC(N)=NC2=O)cc(Br)c1O,42.3%,-25.1%,27.8%,11.4%,?
CC(C)/C=N/NC(=O)c1ccc(Cl)cc1,-2.0%,-17.1%,26.7µM*,?,2.9%
Nc1cc(N)nc(SCC(=O)NCc2ccc3c(c2)OCO3)n1,-4.9%,-19.5%,5.97µM*,?,-3.0%
CCN(CC)c1nc2ccccc2nc1C(C#N)C(=O)NCCc1ccccc1 (stereo unspecified),?,149.9%,13.4µM*,-16.2%,-3.6%
COc1cc2c(cc1OC)/C(=C/C(=O)c1ccc([N+](=O)[O-])c(C)c1)NCC2,-1.2%,-5.6%,18.9µM*,?,-1.3%
O=C(NCc1ccccn1)/C(=N/O)c1ccccc1,-0.3%,-15.7%,3.36µM*,-17.3%,-1.3%
COc1cc2c(cc1OC)n(CC(=O)c1ccc(F)cc1)c(=O)n1nc(CCn3nc(C)cc3C)nc21,/,-25.5%,/,3.5%,-16.3%
CCc1ccc(NC(=S)Nn2cnnc2)cc1,-11.7%,-9.9%,16.8µM*,-10.4%,-19.5%
COC(=O)c1ccccc1NC(=S)NC(NC(=O)c1ccccc1[N+](=O)[O-])C(Cl)(Cl)Cl (stereo unspecified),-6.3%,-7.4%,26.7µM*,-21.7%,-7.9%
Cc1ccc(C(=O)OCC(=O)c2cc(C)n(CC3CCCO3)c2C)cc1 (stereo unspecified),-2.2%,?,-1.5%,-3.6%,-7.7%
Cc1[nH]c2ccc3ccccc3c2c(=O)c1C/C=C/Cl,-1.7%,-13.4%,0.4%,-18.1%,-3.7%
CC(/C=C/c1ccccc1F)=N\NC(=O)c1ccc(Cl)cc1,-9.1%,0.8%,5.32µM*,?,-5.9%
COc1ccc(-c2c(C3C4C=CCCC4(C)C(=O)N3Cc3ccccc3)ccc3ccccc23)cc1 (stereo unspecified),/,/,/,-6.5%,/
O=C(Nc1cc([N+](=O)[O-])ccc1N1CCCC1)c1cccs1,-3.9%,-21.6%,-9.4%,-7.2%,-2.1%
O=C(COc1ccccc1)NN1C(=O)CSC1=S,0.0%,-11.7%,-0.3%,8.6%,1.2%
Cn1c(Cn2c(=O)sc3ccccc32)nnc1SCC(=O)NC1CCCCC1,2.0%,-10.0%,?,1.8%,-2.2%
O=C(O)c1ccc(CSc2nc3ccccc3c(=O)n2-c2ccccc2)cc1,-6.9%,-22.5%,-2.5%,-21.9%,-14.9%
C[C@]12CCC(=O)C=C1CC[C@@H]1[C@@H]2[C@@H](O)C[C@@]2(C)[C@H]1CC[C@]2(O)C(=O)COP(=O)(O)O,/,/,/,0.4%,-7.1%
COc1cccc(/C=N/NC(=S)Nc2cccc(S(=O)(=O)N(C)C)c2)c1,3.0%,-7.9%,8.44µM*,79.4µM*,4.3%
COc1ccc(C2NC(=O)C(C#N)=C(S)N2c2ccccc2)cc1OC (stereo unspecified),-0.6%,-8.7%,-18.1%,44.7µM*,-0.6%
O=S(=O)(c1ccc(F)cc1)N1CCN(S(=O)(=O)c2cc(F)ccc2F)CC1,0.2%,-18.1%,21.2µM*,?,?
SMILES,TSG101-PTAP inh,USP1 inh,PLK1 PBD inh,VDR inhibitor,KAT2A inh
COC(=O)c1ccc(-n2cc(-c3ccc(OC)cc3)[nH]c2=S)cc1,-12.4%,-16.4%,6.7µM*,-16.9%,0.0%
COc1ccc(/C=C/C(=O)c2ccncc2)c2ccccc12,9.2%,?,5.5%,25.1µM*,-5.9%
C/C(=N\N1C(=O)CSC1=S)c1ccc(Br)cc1,0.8%,?,5.32µM*,?,-0.5%
CC(C)CC(=O)NC(=S)Nc1ccc(S(=O)(=O)NC(C)(C)C)cc1,-2.6%,0.3%,-12.0%,-8.5%,-2.6%
Clc1ccc(-c2nnc(C34CC5CC(CC(C5)C3)C4)o2)cn1,-2.0%,-15.8%,18.9µM*,-8.8%,1.3%
O=C(Nc1ccc(-c2csc(Nc3cccc(C(F)(F)F)c3)n2)cc1)c1ccccc1,-0.1%,-26.9%,-1.7%,2.5%,-3.6%
COc1ccc(-c2cn(-c3ccc(C)c(C)c3)c(=S)[nH]2)cc1OC,-2.0%,-4.9%,29.9µM*,-27.4%,9.0%
CC(=O)c1cccc(NC(c2ccc(F)cc2)c2nnc(-c3ccccc3)o2)c1 (stereo unspecified),/,-18.7%,/,-2.4%,-0.6%
CCOc1ccccc1NC(=O)CSc1ncc(S(=O)(=O)c2ccc(C)c(C)c2)c(N)n1,/,-23.6%,/,-11.8%,4.9%
CCc1c(C)sc(NC(=O)c2noc(C)c2[N+](=O)[O-])c1C#N,0.0%,-13.6%,33.6µM*,?,-19.7%
CCCC1(CC)C(=O)NC(=O)N=C1N (stereo unspecified),-5.4%,-18.0%,1.6%,2.0%,/
O=C(O)c1c(Cl)c(Cl)c(Cl)c(Cl)c1-c1c2cc(I)c(=O)c(I)c-2oc2c(I)c(O)c(I)cc12,/,/,/,5.62µM*,2µM*
O=c1c(-c2cc(O)c(O)c(O)c2)coc2cc(O)c(O)c(O)c12,/,/,/,14.1µM*,?
COc1ccc(O)c(/C=C2/SC(=S)N(Cc3ccccc3)C2=O)c1,?,?,-5.7%,?,-10.4%
O=C(Nc1ccc2c(c1)CCC2)c1cnc(Cl)c(Cl)c1,-3.2%,-19.9%,21.2µM*,3.2%,-13.2%
Cc1ncc(CO)c(/C=N/NC(=O)c2ccc(Br)cc2)c1O,/,/,/,/,-19.5%
CCNC(=S)Nc1ccc2c(c1)c(=O)n(C)n2Cc1cccc(C(F)(F)F)c1,/,/,26.7µM*,/,/
COc1ccc(CCNC(=O)c2sc3nc4n(c(=O)c3c2C)CCCC4)cc1OC,/,-6.6%,/,4.0%,-4.4%
Cc1sc(NC(=S)NC(=O)c2ccc(C(C)(C)C)cc2)c(C#N)c1C,0.0%,-5.0%,?,7.9%,-3.1%
O=C(Nc1nccs1)C1CCCN(S(=O)(=O)c2cccnc2)C1 (stereo unspecified),-3.6%,-3.7%,21.2µM*,-26.3%,-2.5%
O=C(CCN1CCC2CCC(C2)C1)c1ccc(F)cc1 (stereo unspecified),1.0%,-9.2%,8.44µM*,?,/
Cc1cccc(CN2C(=O)CCSc3ccc(Cl)cc32)c1,-4.7%,-10.8%,26.7µM*,-17.3%,-0.6%
CCOC(=O)c1c(C)n(C)c2ccc(O)c(CN3CCC(C)CC3)c12,-1.6%,6.2%,-3.3%,89.1µM*,-16.9%
COc1ccccc1NS(=O)(=O)c1cc(NC(=O)COc2ccccc2F)ccc1N1CCOCC1,-0.7%,-18.4%,23.8µM*,?,-8.1%
CCOc1ccc(CNC(=O)CCC(=O)N2CC3CCCN3c3ccccc32)cc1 (stereo unspecified),/,-0.7%,/,-3.7%,1.0%

# Bioassay records from PubChem.
